High-throughput results from PubChem BioAssay.
TDP1 cell CPT = growth inhibition of DT40 Tdp1-/-;hTDP1 cells with camptothecin (screen for TDP1 inhibitors); AID 686979; chicken DT40 Tdp1-/-;hTDP1 cells + 20 nM CPT, ATP luminescence, 48 h; Potency, µM (top dose mostly 46.2 µM), for the others: at the highest dose activity change, negative = growth inhibition, usual class: inhibitors; 420,000 tested, 12% active; further: potency means the concentration at half of the fitted maximal effect; nearly all actives have a fitted effect of over 55% in size
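Chicken DT40 Tdp1-/- cells complemented with human TDP1, 400 cells/well, exposed to compounds plus 20 nM camptothecin for at least 48 h at 37 C; viability read as ATP content by CellTiter-Glo luminescence.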
HT1080 IDH1KD tx = kills HT-1080 cells with IDH1 knockdown; HT-1080 IDH1 knockdown viability, ATP luminescence, 48 h; Potency, µM (top dose mostly 46.1 µM), for inactives: at the top dose activity, negative = toxicity, hits mostly cytotoxic; 360,000 tested, 2% active;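 further: potency means the concentration at half of the fitted maximal effect; 0% = DMSO wells and -100% = cell-free medium wells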
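Knockdown cells (IDH1KD HT-1080) received compounds 2 h after plating at 750 cells/well and were kept 48 h at 37 °C in 5% FBS RPMI. A CellTiter-Glo luminescence read gave % activity for curve fitting.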
ELG1 repair inh = ELG1-dependent DNA repair inhibition | HEK293T ELG1-luciferase reporter, luminescence, 16 h; DNA damage induced by 5-fluorouridine | Potency, µM (highest dose often 46.1 µM), without a hit: at the top dose activity change, negative = inhibition, actives largely listed as inhibitors | 330,000 tested, 2.3% active; further: potency means the concentration at half of the fitted maximal effect; nearly all actives have a fitted effect of over 55% in size
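Quantitative HTS, concentration-response format. 2,000 cells/well co-treated with 5-fluorouridine and compound, 16 hr in 5% CO2 at 37 °C; ONE-Glo luminescence read after 30 min.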
DT40 TDP1 no CPT = qHTS for Inhibitors of human tyrosyl-DNA phosphodiesterase 1 (TDP1): qHTS in cells in absence of CPT. DT40 Tdp1-/- hTDP1 cells, no CPT, ATP luminescence, 48 h. Potency, µM (top dose mostly 46.2 µM), for the others: top-dose activity change, negative = growth inhibition, actives largely listed as inhibitors. 420,000 tested, 15% active; further: potency means the concentration at half of the fitted maximal effect; nearly all actives have a fitted effect of over 55% in size
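Stably hTDP1-transfected Tdp1-null chicken DT40 cells were treated with library compounds minus camptothecin and grown for at least 48 hr at 37 °C, after which cellular ATP was quantified by luminescence.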
IL-1B inflam inh = inhibitors of inflammasome signaling (IL-1 beta secretion). THP-1 LPS/ATP IL-1B secretion, AlphaLISA, 16 h; hits give low values. 360,000 tested, 4.7% active. activity change, % at 57.5 µM. AID 743279; in the data active means activity change below about -50%; inconclusive means mostly about -30% to -49%
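Secreted IL-1B measured by AlphaLISA bead assay after 16 h compound exposure of THP-1 cells; compounds (final up to 57.5 uM) added 1 h before LPS (250 ng/mL) and ATP (1.25 mM) stimulation; lower signal means less secretion.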
HT1080-NT tox = kills 2HG-producing HT-1080-NT fibrosarcoma cells | HT-1080-NT fibrosarcoma viability, CellTiter-Glo ATP luminescence, 48 h | Potency, µM (doses to about 46.1 µM), for inactives: at the top dose activity, negative = less viability, hits mostly cytotoxic | 360,000 tested, 1.6% active | AID 686970;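 further: NT is the 2HG producing partner of a matched IDH1 knockdown line; potency means the concentration at half of the fitted maximal effect; 0% = DMSO-treated cells and -100% = media-only wells without cells; nearly all actives have a fitted effect of over 55% in size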
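A 48-hour cytotoxicity screen used HT-1080-NT cells plated 2 hours before compound delivery. ATP-based CellTiter-Glo luminescence measured viability, normalized to DMSO and no-cell controls.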
* marks the source's active call; other numbers are inactive results; [ ] = dose if it differs, or a comment. In the library only some 19% were active in any assay of this set; here they are far more common. Unless noted, the call rests on the fitted dose curve; in most records, active means well fitted curve in the direction sought with a large enough effect; inconclusive means small, poorly fitted or top-dose-only effect, or another doubt; inactive means no such curve, though single readings can be large; an effect the other way counts as inactive or inconclusive. Unless noted, on the % scale 0 is the no-effect control and ±100 the full control effect.

`CC1CCCN(CCCNC(=O)C2CCCN(c3ncnc4c3nc3n4CCCCC3)C2)C1` (stereo unspecified) gave TDP1 cell CPT 6%, HT1080 IDH1KD tx 2%, ELG1 repair inh 16%, DT40 TDP1 no CPT -18%, IL-1B inflam inh 0 and HT1080-NT tox -2%.
`CCc1ccc(CNC(=O)C2CC(=O)N(C3CCCC3)C2)cc1` (stereo unspecified) gave TDP1 cell CPT 3%, HT1080 IDH1KD tx 0%, ELG1 repair inh 11%, DT40 TDP1 no CPT -8%, IL-1B inflam inh 10 and HT1080-NT tox 0%.
Screening COCCNC(=S)N(CCc1c(C)[nH]c2ccc(F)cc12)Cc1cccs1 returned TDP1 cell CPT inconclusive, HT1080 IDH1KD tx -4%, ELG1 repair inh inconclusive, DT40 TDP1 no CPT 23µM*, IL-1B inflam inh inconclusive and HT1080-NT tox inconclusive.
`CSc1oc(-c2ccc(F)cc2)nc1S(=O)(=O)c1ccccc1` gave TDP1 cell CPT -1%, HT1080 IDH1KD tx 1%, ELG1 repair inh inconclusive, DT40 TDP1 no CPT -15%, IL-1B inflam inh 13 and HT1080-NT tox 1%.
For NNC(=O)c1sccc1OCc1ccc(Cl)cc1Cl the results were TDP1 cell CPT -4%, HT1080 IDH1KD tx inconclusive, ELG1 repair inh inconclusive, DT40 TDP1 no CPT inconclusive, IL-1B inflam inh inconclusive and HT1080-NT tox -22%.
CCCn1c(N)c(C(=O)CN(C)CC(=O)Nc2c(C)cc(C)cc2C)c(=O)[nH]c1=O was read as TDP1 cell CPT -16%, HT1080 IDH1KD tx -4%, ELG1 repair inh inconclusive, DT40 TDP1 no CPT inconclusive, IL-1B inflam inh 11 and HT1080-NT tox -11%.
`Brc1csc(CN2CCc3nc(Nc4ccccc4)ncc3C2)c1` gave TDP1 cell CPT 21µM* and DT40 TDP1 no CPT 23µM*.
Screening CCOc1ccc(/C=C/c2nc(C#N)c(NC(C)c3ccccc3)o2)cc1 (stereo unspecified) returned TDP1 cell CPT 13µM* and DT40 TDP1 no CPT 12µM*.
COc1ccc(C2=NO[C@@H]3C(=O)N(c4cccc(C)c4C)C(=O)[C@H]23)cc1OC was read as TDP1 cell CPT 1%, HT1080 IDH1KD tx 4%, ELG1 repair inh 4%, DT40 TDP1 no CPT -12%, IL-1B inflam inh -2 and HT1080-NT tox 10%.
`O=C(Cc1ccccc1)N/N=C/c1cc(Br)cc(Br)c1O` gave TDP1 cell CPT inconclusive, HT1080 IDH1KD tx inconclusive, ELG1 repair inh 6.5µM*, DT40 TDP1 no CPT inconclusive, IL-1B inflam inh 135 and HT1080-NT tox -19%.
O=C(Nc1cccc(-c2nnc(-c3ccccc3)o2)c1)C1CCCCC1 was read as TDP1 cell CPT inconclusive, HT1080 IDH1KD tx 6%, ELG1 repair inh inconclusive, DT40 TDP1 no CPT 18µM*, IL-1B inflam inh -16 and HT1080-NT tox 12%.
For CN1CCc2c(sc(NC(=O)c3ccc(S(=O)(=O)N4CCOCC4)cc3)c2C(N)=O)C1 the results were TDP1 cell CPT -22%, HT1080 IDH1KD tx -2%, ELG1 repair inh -1%, DT40 TDP1 no CPT -30%, IL-1B inflam inh 10 and HT1080-NT tox 4%.
For Cc1ccc2oc(=O)c3cc(C(=O)NCCCN4CCc5ccccc5C4)sc3c2c1 the results were TDP1 cell CPT 18µM*, HT1080 IDH1KD tx -3%, ELG1 repair inh 0%, DT40 TDP1 no CPT inconclusive, IL-1B inflam inh 3 and HT1080-NT tox 0%.
For Cc1noc(C)c1S(=O)(=O)N1CCC(C(=O)c2ccccc2)CC1 the results were TDP1 cell CPT 2%, HT1080 IDH1KD tx 5%, ELG1 repair inh 6%, DT40 TDP1 no CPT -6%, IL-1B inflam inh 21 and HT1080-NT tox 11%.
COc1ccccc1-c1ccc(C(=O)N2CCC(N3CCc4ccccc4C3)CC2)c(N(C)CC2COCCO2)n1 (stereo unspecified) was read as TDP1 cell CPT -2%[9.04 µM] and DT40 TDP1 no CPT -5%.
Screening COc1cccc(CNS(=O)(=O)c2ccc3c(c2)N(C)CCO3)c1 returned TDP1 cell CPT inconclusive, HT1080 IDH1KD tx 5%, ELG1 repair inh -1%, DT40 TDP1 no CPT -16%, IL-1B inflam inh 24 and HT1080-NT tox 0%.
CCN(C[C@H]1N[C@@](CC)(C(=O)OC)[C@H]2C(=O)N(C)C(=O)[C@@H]12)C(=O)c1ccccc1 was read as TDP1 cell CPT -12%, HT1080 IDH1KD tx 8%, ELG1 repair inh 0%, DT40 TDP1 no CPT -5%, IL-1B inflam inh 8 and HT1080-NT tox 6%.
Screening COCCN(Cc1ccc(OC)cc1)c1c(C)nc2ccc(C(=O)NCCc3c[nH]c4ccccc34)cn12 returned TDP1 cell CPT inconclusive, HT1080 IDH1KD tx -6%, DT40 TDP1 no CPT inconclusive, IL-1B inflam inh -6 and HT1080-NT tox -22%.
`COC(=O)Cc1sc(-c2ccccn2)nc1-c1ccccc1` gave TDP1 cell CPT inconclusive, HT1080 IDH1KD tx 1%, ELG1 repair inh -6%, DT40 TDP1 no CPT 16µM*, IL-1B inflam inh 25 and HT1080-NT tox 15%.
For O=S(=O)(c1ccc(Oc2ccccc2)cc1)N1CCOCC1 the results were TDP1 cell CPT -5%, HT1080 IDH1KD tx -3%, ELG1 repair inh -25%, DT40 TDP1 no CPT -18%, IL-1B inflam inh 0 and HT1080-NT tox -1%.
Screening CCC(CC)C(=O)N(C)c1c(C)nc2c(OCc3ccc(Cl)cc3Cl)cccn12 returned TDP1 cell CPT 4.6µM*, HT1080 IDH1KD tx inconclusive, DT40 TDP1 no CPT 3.7µM*, IL-1B inflam inh inconclusive and HT1080-NT tox inconclusive.
For O=C(N/N=C/c1ccccn1)c1cccc([N+](=O)[O-])c1 the results were TDP1 cell CPT inconclusive, HT1080 IDH1KD tx inconclusive, ELG1 repair inh inconclusive, DT40 TDP1 no CPT 16µM*, IL-1B inflam inh -96* and HT1080-NT tox -24%.
Screening O=C(Nc1ccccc1)N1CC2(CCN(C(=O)c3cc(C(F)(F)F)cc(C(F)(F)F)c3)CC2)C1 returned TDP1 cell CPT 15% and DT40 TDP1 no CPT -24%.
For COc1ccc2[nH]c(=O)c3c(c2c1)OC(C)(C)C=C3 the results were TDP1 cell CPT 15µM*, HT1080 IDH1KD tx inconclusive, ELG1 repair inh inconclusive, DT40 TDP1 no CPT 15µM*, IL-1B inflam inh -106* and HT1080-NT tox inconclusive.
